Screening results (PubChem)
Compounds with a hit are over-represented: about 2% of the library has one in this group of screens.
PG9 binder: binders of HIV-1 gp120 antibody PG9, primary screen, biochemical, TR-FRET; HIV-1 gp120 / PG9 antibody interaction; inhibition, % at 6.7 µM; AID 624416, 2012; hit rate 0.43% among 360,000; TR-FRET gp120-PG9 antibody binding; in the data active means inhibition above about 8.5%
Granule exo inh: LAMP-1 surface exposure blockers, TALL-104 cells – cell-based, flow cytometry, MLPCN library, primary screen; TALL-104 LAMP-1 surface exposure; cells stimulated with thapsigargin and PMA; inhibition, % at 10 µM; hit rate 0.66% among 360,000;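 active means inhibition above about 55%, limit read from the data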
VLA-4 inh: inhibition in human VLA-4 binding assay, primary screen, VLA-4 allosteric modulator project, MLPCN library, flow cytometry, VLA-4 expressing cells; Integrin alpha-4 (Homo sapiens), P13612; ligand binding flow cytometry; inhibition, % (about 7 µM as worked out from the volumes in the protocol); hit rate 0.2% among 330,000; AID 2557, 2010; in the data active means inhibition above about 50%
ABCB6 inh MLPCN: ABCB6 transporter inhibitors, primary screen, K562-ABCB6 cells, flow cytometry, MLPCN library; ATP-binding cassette sub-family B member 6 (Homo sapiens), Q9NP58; AID 602162, 2011; hit rate 0.19% among 360,000; K562-ABCB6 porphyrin accumulation, 1 h; stronger effect = lower value; fluorescence ratio to DMSO, % at 10 µM;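 active means fluorescence ratio to DMSO below 75%, the collection mean minus 3 SD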;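 further: signal is porphyrin accumulated inside mitochondria; 100% equals median channel fluorescence of DMSO control wells; lower ratio means ABCB6 inhibition with less porphyrin fluorescence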
Target sequence (Q9NP58 whole entry, looked up): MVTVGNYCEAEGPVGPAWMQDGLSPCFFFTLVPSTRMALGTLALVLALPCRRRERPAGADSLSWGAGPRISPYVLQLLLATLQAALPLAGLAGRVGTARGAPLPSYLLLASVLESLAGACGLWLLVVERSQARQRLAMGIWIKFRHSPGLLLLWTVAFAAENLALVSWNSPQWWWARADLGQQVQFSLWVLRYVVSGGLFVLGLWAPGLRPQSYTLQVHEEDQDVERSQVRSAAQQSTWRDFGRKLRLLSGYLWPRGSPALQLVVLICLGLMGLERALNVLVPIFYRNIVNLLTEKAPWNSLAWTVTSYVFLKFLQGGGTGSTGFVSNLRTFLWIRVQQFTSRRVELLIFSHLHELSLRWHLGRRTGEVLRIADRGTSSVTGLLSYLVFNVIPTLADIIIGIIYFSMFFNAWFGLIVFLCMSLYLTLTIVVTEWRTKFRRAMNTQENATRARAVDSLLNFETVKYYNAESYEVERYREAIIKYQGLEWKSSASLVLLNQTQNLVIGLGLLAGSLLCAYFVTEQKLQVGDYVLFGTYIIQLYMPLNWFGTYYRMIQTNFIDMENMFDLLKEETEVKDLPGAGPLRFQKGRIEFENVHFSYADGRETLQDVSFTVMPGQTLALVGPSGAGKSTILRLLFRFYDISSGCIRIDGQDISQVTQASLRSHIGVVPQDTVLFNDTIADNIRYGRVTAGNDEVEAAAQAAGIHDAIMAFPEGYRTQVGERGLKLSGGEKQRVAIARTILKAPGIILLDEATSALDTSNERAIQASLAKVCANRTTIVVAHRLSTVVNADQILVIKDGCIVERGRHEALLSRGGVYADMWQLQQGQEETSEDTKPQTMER
Rev-erbA mod: modulators of Rev-erb alpha DNA binding, primary screen, biochemical, FITC-DNA, fluorescence polarization, uHTS. Nuclear receptor subfamily 1 group D member 1 (Homo sapiens), P20393. Rev-erbα–FITC-DNA binding, 90 min. activity, % at 10 µM. hit rate 0.79% among 370,000. AID 1259318, 2017;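 active means activity above about 14%, limit read from the data; passing the limit was not always enough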;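 further: 0% = DMSO wells with 35 nM protein and 100% = DMSO wells with 750 nM protein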
* marks the source's active call; other numbers are inactive results; . = not tested or not shown; ! = not active in a repeat.

SMILES | PG9 binder | Granule exo inh | VLA-4 inh | ABCB6 inh MLPCN | Rev-erbA mod
COC(=O)[C@@H](NCc1cccc(CN[C@H](C(=O)OC)c2ccccc2)c1)c1ccccc1 | 0 | 66* | 7 | 100 | -4
Cn1cccc1C(=O)N1CCN(S(=O)(=O)c2ccccc2F)CC1 | . | . | . | . | 1
Cc1cc(-c2ccccc2)nc2cc(C(N)=O)nn12 | -2 | 1 | 6 | 6.0* | -6
Cc1ccc(N=c2ssnc2Cl)cc1 | 2 | 95* | 9 | 104 | 4
CCOC(=O)c1c(-c2cccs2)csc1NC(=O)COC(=O)c1c(C)noc1C | 2 | -2 | -8 | 96 | -3
NC(=O)[C@@H]1CCCN1C(=O)[C@H](CCc1ccccc1)NC(=O)[C@H]1O[C@@H](n2cnc3c(N)ncnc32)[C@H](O)[C@@H]1O | -3 | . | . | . | 4
CCCCC(=O)N[C@H]1CC[C@@]23CCCN2C(=O)CCC[C@H]3[C@H]1CCC | . | . | . | . | -8
C=C(C)C(=O)Nc1cccc(C2=NOC3(C2)C[C@@H](C(N)=O)N(C(=O)c2cc([N+](=O)[O-])cc([N+](=O)[O-])c2)C3)c1 (stereo partly drawn) | -1 | 64* | 29 | 96 | -2
CCOC(=O)[C@@]12CN(C(=O)OC(C)(C)C)CC=C1N(Cc1ccc(OC)cc1)C(=O)[C@H]2CC(=O)N1CCCC1 | . | . | . | . | -2
CCOc1cc(/C=C(\C#N)C(=O)Nc2cccc(C(=O)O)c2)ccc1OCc1ccccc1Cl | 0 | 81* | 0 | 89 | 5
COc1ccc(-c2cc3ccccc3n2CC(O)CN2CCCCC2)cc1 (stereo not drawn) | -1 | 6 | -17 | 95 | 4
Cc1cccc(CS(=O)(=O)c2ncc(Cl)c(C(=O)NCc3ccc4c(c3)OCO4)n2)c1 | 3 | 64* | 19 | 97 | 2
CCN1C/C(=C/c2cccc([N+](=O)[O-])c2)C(=O)/C(=C/c2cccc([N+](=O)[O-])c2)C1 | 7 | 64* | 39 | 93 | 3
COc1ccc(N(C)S(=O)(=O)c2cccc(C(=O)Nc3ccc(OC)nc3)c2)cc1 | 0 | . | 9 | . | 5
Cc1ccc(NC(=O)CSc2nnc(-c3cnccn3)n2-c2ccccc2)cc1 | 16* | -2 | -2 | 104 | 19
CCN1CCN(c2ccc(S(=O)(=O)N3CCCCC3)cc2NC(=O)/C=C/c2cc(OC)ccc2OC)CC1 | 0 | 60* | 1 | 101 | 3
COc1ccc(-n2sc3ccc(F)cc3c2=O)cc1 | 0 | -4 | 0 | 94 | -3
O=C1c2ccccc2NC(c2cccc([N+](=O)[O-])c2)N1CCc1ccccc1 (stereo not drawn) | -1 | 76* | 11 | 95 | -4
COc1cc2c(cc1O)[C@@H]1Cc3cc(OC)c(OC)cc3C(C2)N1C | -2 | -3 | -8 | 99 | 1
CCOC(=O)[C@]12CCCC=C1N(Cc1ccc(OC)cc1)C(=O)[C@@H]2CC(=O)N1CCC(c2ccccc2)CC1 | . | . | . | . | -2
Cc1cc(=O)[nH]c(SCc2nnc(-c3ccccc3)o2)n1 | 0 | 2 | -2 | 103 | -3
Cc1[nH]c(=S)c(C#N)c2c1CCCC2 | 4 | 1 | 15 | 98 | 5
COC(=O)c1ccc(Nc2cc(C)nc3ccc(C)cc23)cc1 | 0 | 20 | -1 | 101 | 3
N#C/C(=C\c1ccc(N2CCOCC2)o1)c1ccccc1 | -2 | 63* | -9 | 105 | -5
O=C(Nc1ccc(Oc2ccccc2)cc1)C1CCN(c2nnc(-n3cccc3)s2)CC1 | . | . | . | . | -2
SMILES | PG9 binder | Granule exo inh | VLA-4 inh | ABCB6 inh MLPCN | Rev-erbA mod
CCN(CC)CCOC(=O)c1ccc(NC(=O)c2cn(-c3ccccc3)nc2-c2cccs2)cc1 | -1 | 90* | . | 95 | 3
Cc1cccc(C)c1NC(=O)CC12CCCN1CCC2 | . | . | . | . | 1
COc1ccc(/C(O)=C2\C(=O)C(=O)N(c3cc(C)on3)C2c2ccc(OC)c(OC)c2)cc1OC (stereo not drawn) | 2 | 2 | 3 | 91 | 1
O=C(c1ccc(O)cc1)c1ccc(C(=O)c2ccc(O)cc2)cc1 | 1 | -10 | 0 | 106 | 4
CCCC(=O)Nc1ccc(Sc2ccc([N+](=O)[O-])cc2)cc1 | -2 | -4 | 12 | 98 | 2
CCc1ccc2nc(N(CCN(C)C)C(=O)/C=C/c3cccs3)sc2c1 | . | 67* | 18 | 98 | .
CN(c1ccccc1)c1nc(N)c([N+](=O)[O-])c(Nc2ccccc2F)n1 | -1 | 76* | -1 | 101 | 8
COC1=C[C@H](C(=O)N[C@H]2CCCC[C@@H]2NC(C)=O)[C@H](C)[C@@H](c2ccccc2)CC1=O | . | . | . | . | 8
Cc1oc(=O)c(NC(=O)c2ccccc2)cc1C(=O)c1ccccc1 | -1 | 75* | 41 | 103 | 4
O=C(N/N=C/c1ccncc1)c1ccccc1OCc1ccc(Br)cc1 | 1 | 83* | -8 | 100 | 3
COc1ccc(NC(=O)c2cc(-c3ccc(C)o3)nc3ccccc23)cc1OC | 0 | 64* | -11 | 95 | -3
Cc1cccc(N(C(=O)c2snc(C(N)=O)c2N)C(C(=O)NCC2CCCO2)c2ccc(N(C)C)cc2)c1C (stereo not drawn) | 2 | 66* | 12 | 95 | -1
C=CCn1c(COc2ccc(F)cc2)nnc1SCC(=O)NC1CCS(=O)(=O)C1 (stereo not drawn) | 1 | 1 | 0 | 71* | 0
CCCCn1cnc2c(=O)[nH]ccc21 | . | . | . | . | -2
Cc1ccc2c(c1)C(=C(C#N)C#N)C(=O)N2CCN1CCCCC1 | -1 | 56* | -5 | 99 | 3
O=C1c2cccc3cccc(c23)C(=O)C1(O)O | -5 | 71* | -5 | 98 | 3
COc1cccc(C2NC(=S)N(Cc3ccccc3)C(C)=C2C(C)=O)c1 (stereo not drawn) | 1 | . | . | . | 4
O=C(O)CCCN1C(=O)/C(=C/c2ccncc2)SC1=S | -1 | 0 | -4 | 97 | -4
CC(=O)c1ccc(NC(=O)c2ccc(NC(=O)c3ccco3)cc2)cc1 | . | -4 | -10 | 98 | .
COc1ccc(C(=O)Nc2ccc(-c3ccc(C)o3)cc2)cc1S(=O)(=O)N1CCOCC1 | 0 | 72* | -1 | 95 | 1
O=C(NCc1ccco1)C1CCCN(c2ncccn2)C1 (stereo not drawn) | . | . | . | . | -4
CC1(Br)C(Sc2ccccc2[N+](=O)[O-])=Nc2ccccc21 (stereo not drawn) | 0 | 72* | . | 98 | 0
CC(=O)c1ccc(N2CCN(C(=O)c3ccc(Cl)c(NC4=NC5CS(=O)(=O)CC5S4)c3)CC2)cc1 (stereo not drawn) | 0 | -26 | 0 | 94 | -3
COc1ccc(OC)c(NC(=O)Nc2cnccn2)c1 | 0 | -2 | 2 | 99 | 5
CCCCCN(C(=O)CCC(=O)OC(C)C(=O)NC1CCCCC1)c1c(N)n(CCCC)c(=O)[nH]c1=O (stereo not drawn) | -1 | 1 | 3 | 96 | 7
Cc1nnc(N=c2ssnc2Cl)o1 | 2 | -18 | 12 | 101 | 1
